From PubChem BioAssay (Tox21)
Records with an inconclusive call do not appear. Entries that show only a call come without a potency. A number with no mark means an inactive call. The source made the active and inactive calls. Unless noted, calls follow the shape of the dose curve; as a rule, active = well fitted curve in the direction sought with a large enough effect in the repeat runs; inconclusive = weak or mixed curves; inactive = no such curve, though single readings can be large; an effect the other way counts as inactive or inconclusive.

Columns and labels:
[1] = qHTS assay to identify aromatase inhibitors - cell viability counter screen (AID 743084);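 also: cells stimulated with testosterone during compound exposure; nearly all actives have a fitted effect of over 55% in size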; also: potency is read from the fitted curve at half-maximal effect
[2] = target: Aryl hydrocarbon receptor (Homo sapiens) (UniProt P35869); test: qHTS assay to identify small molecule that activate the aryl hydrocarbon receptor (AhR) signaling pathway (AID 743085); also: nearly all actives have a fitted effect of over 15% in size; also: potency is read from the fitted curve at half-maximal effect;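 as to activation: HG2L7.5c1 human HepG2 liver cells with stably integrated DRE-driven firefly reporter; series mostly up to about 70 µM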
Summary of the method: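 Compounds were tested in HepG2 hepatocellular carcinoma cells harbouring a stably integrated luciferase gene under control of 20 DREs. Increased reporter signal after 24 h treatment at 37C was taken as AhR activation.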

[3] = qHTS assay to identify small molecule that activate the aryl hydrocarbon receptor (AhR) signaling pathway - cell viability counter screen (AID 743086);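 also: HepG2 liver cells carrying the AhR DRE luciferase reporter; series mostly up to about 70 µM; nearly all actives have a fitted effect of over 45% in size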
Summary of the method: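 HepG2-AhR-luc (HG2L7.5c1) cells, 4000/well, were preincubated 5 h at 37C, exposed to compound in qHTS format for 24 hr at 37C, then given CellTiter-Fluor for 30 min; viability was read as fluorescence in the reporter wells.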

[4] = qHTS assay for small molecule agonists of the antioxidant response element (ARE) signaling pathway - cell viability counter screen (AID 743203; calls by dose curve; also: nearly all actives have a fitted effect of over 55% in size; also: potency is read from the fitted curve at half-maximal effect)
Summary of the method: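 Viability counter screen: CellTiter-Glo luminescence, read after 30 min at room temperature, in ARE-bla HepG2 wells. Compound exposure lasted 16 h at 37C/5% CO2, following a 5 h pre-incubation of the cells after plating.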

[5] = qHTS assay for small molecule activators of the heat shock response signaling pathway - cell viability counter screen (AID 743209); also: nearly all actives have a fitted effect of over 50% in size
Summary of the method: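 Cytotoxicity counter screen run in the same wells as the heat-shock bla reporter assay: HeLa HSE-bla cells, 5 h compound exposure at 37 C, viability read by CellTiter-Glo luminescence.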

[6] = qHTS assay for small molecule activators of the heat shock response signaling pathway (AID 743210; active = well fitted activation curve with a large enough effect in the signal ratio in the repeat runs, with a control signal flat, not every such curve was filed as active; the % refers to the signal ratio; also: series mostly up to about 63 µM)
Summary of the method: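 Heat shock element–beta-lactamase HeLa reporter cells; qHTS with compounds for 5 h at 37 C; detection by FRET substrate fluorescence after 2.5 h at RT.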

[7] = qHTS assay to identify small molecule agonists of the peroxisome proliferator-activated receptor delta (PPARd) signaling pathway - cell viability counter screen (AID 743211); also: nearly all actives have a fitted effect of over 55% in size
Summary of the method: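 Counter screen for cytotoxicity run in parallel with the PPARd reporter screen. Beta-lactamase reporter HEK293H cells exposed to compounds 17 h; ATP-based CellTiter-Glo luminescence quantified viability.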

[8] = qHTS assay to identify small molecule antagonists of the peroxisome proliferator-activated receptor delta (PPARd) signaling pathway - cell viability counter screen (AID 743213); also: nearly all actives have a fitted effect of over 50% in size
Summary of the method: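 HEK293H PPARd UAS-bla cells, 5 h pre-incubation, compound + L165041 300 nM final, 17 h 37 C; B/G FRET substrate 2 h RT; then CellTiter-Glo 30 min RT, luminescence.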

[9] = target: Bile acid receptor (Homo sapiens) (UniProt Q96RI1); test: qHTS assay to identify small molecule antagonists of the farnesoid-X-receptor (FXR) signaling pathway (AID 743217; active = well fitted inhibition curve with a large enough effect in the signal ratio in the repeat runs, not every such curve was filed as active; the % refers to the signal ratio)
Summary of the method: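 Antagonist mode: chenodeoxycholic acid at 50 uM final stimulates a UAS-driven beta-lactamase reporter in HEK 293T FXR-bla cells during 16 h, 37C compound exposure. Read-out is FRET substrate fluorescence after 2 h at room temperature.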

[10] = qHTS assay to identify small molecule agonists of the farnesoid-X-receptor (FXR) signaling pathway - cell viability counter screen (AID 743218); also: nearly all actives have a fitted effect of over 45% in size
Summary of the method: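 Viability counter screen in the same wells: CellTiter-Glo luminescence, 30 min room-temperature incubation, measured after the beta-lactamase read. Cells were GeneBLAzer FXR-UAS-bla HEK 293T, compound-treated 16 h at 37C.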

[11] = target: Bile acid receptor (Homo sapiens) (UniProt Q96RI1); test: qHTS assay to identify small molecule agonists of the farnesoid-X-receptor (FXR) signaling pathway (AID 743220; active = well fitted activation curve with a large enough effect in the signal ratio in the repeat runs, not every such curve was filed as active; the % refers to the signal ratio)
Summary of the method: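 FXR-UAS-bla HEK 293T cells carrying a UAS-driven beta-lactamase reporter were plated for 5 h at 37C/5% CO2, then exposed to DMSO-dissolved Tox21 10K compounds for 16 h at 37C. A LiveBLAzer B/G FRET substrate was loaded for 2 h at room temperature before fluorescence reading.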

[12] = qHTS assay to identify small molecule antagonists of the farnesoid-X-receptor (FXR) signaling pathway - cell viability counter screen (AID 743221; active = well fitted cell-killing curve with a large enough effect in the repeat runs, not every such curve was filed as active; also: nearly all actives have a fitted effect of over 50% in size)
Summary of the method: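 Multiplexed counter screen: viability of FXR-bla HEK 293T cells under agonist stimulation by chenodeoxycholic acid (50 uM, final) and test compound for 16 h at 37 C, measured by CellTiter-Glo luminescence in the reporter wells.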

[13] = target: Vitamin D3 receptor (Homo sapiens) (UniProt P11473); test: qHTS assay to identify small molecule antagonists of the vitamin D receptor (VDR) signaling pathway (AID 743223; active = well fitted inhibition curve with a large enough effect in the signal ratio in the repeat runs, not every such curve was filed as active; the % refers to the signal ratio)
Summary of the method: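 Cells carrying a VDR-driven beta-lactamase reporter (VDR-bla) were co-treated with compound and 3 nM final 1alpha,25-dihydroxyvitamin D3 for 16 h at 37C; reporter activity was measured as FRET substrate fluorescence after 2 h at room temperature.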

[14] = target: Peroxisome proliferator-activated receptor gamma (Homo sapiens) (UniProt P37231); test: qHTS assay to identify small molecule agonists of the peroxisome proliferator-activated receptor gamma (PPARg) signaling pathway (AID 743094; active = well fitted activation curve with a large enough effect in the signal ratio in the repeat runs, not every such curve was filed as active; the % refers to the signal ratio)
Summary of the method: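 Agonist activity was taken from a beta-lactamase reporter (FRET substrate, 1 h at room temperature) in HEK293H cells carrying a PPARg UAS-bla construct. Compounds in DMSO were incubated 17 h at 37C after a 5 h cell pre-incubation.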

[15] = target: Peroxisome proliferator-activated receptor gamma (Homo sapiens) (UniProt P37231); test: qHTS assay to identify small molecule antagonists of the peroxisome proliferator-activated receptor gamma (PPARg) signaling pathway (AID 743191; calls by dose curve; also: series mostly up to about 63 µM; nearly all actives have a fitted effect of over 30% in size)
Summary of the method: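 GeneBLAzer PPARg UAS-bla HEK293H cells carrying a UAS-driven beta-lactamase reporter were plated at 3000 cells/well, preincubated 5 h at 37C, then given compound for 17 h at 37C; LiveBLAzer B/G FRET substrate was read after 1 h at room temperature.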

[16] = qHTS assay to identify small molecule antagonists of the peroxisome proliferator-activated receptor gamma (PPARg) signaling pathway - cell viability counter screen (AID 743194); also: nearly all actives have a fitted effect of over 55% in size
Summary of the method: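 PPARg-UAS-bla HEK293H cells were plated, rested 5 h at 37 C, then treated with compounds plus rosiglitazone (50 nM final) for 17 h at 37 C; viability was then read by CellTiter-Glo luminescence after 30 min at room temperature.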

[17] = target: Peroxisome proliferator-activated receptor delta (Homo sapiens) (UniProt Q03181); test: qHTS assay to identify small molecule agonists of the peroxisome proliferator-activated receptor delta (PPARd) signaling pathway (AID 743212; calls by dose curve)
Summary of the method: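 Beta-lactamase reporter read by fluorescence (LiveBLAzer B/G FRET, 2 h, room temperature). Test agents, in DMSO, incubated at 37 C with PPARd-bla HEK293H cells.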

[18] = target: Peroxisome proliferator-activated receptor delta (Homo sapiens) (UniProt Q03181); test: qHTS assay to identify small molecule antagonists of the peroxisome proliferator-activated receptor delta (PPARd) signaling pathway (AID 743215; active = well fitted inhibition curve with a large enough effect in the signal ratio in the repeat runs, not every such curve was filed as active; the % refers to the signal ratio;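 also: cells stimulated with agonist L165041 at 300 nM final during compound exposure; series mostly up to about 62 µM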)
Summary of the method: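 Agonist L165041 (300 nM final) added with compound to PPARd-bla HEK293H UAS-bla reporter cells; 17 h incubation at 37 C. Read-out: LiveBLAzer FRET substrate, 2 h at room temperature, fluorescence intensity.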

[19] = target: Vitamin D3 receptor (Homo sapiens) (UniProt P11473); test: qHTS assay to identify small molecule agonists of the vitamin D receptor (VDR) signaling pathway (AID 743222; calls by dose curve)
Summary of the method: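 Agonist mode, beta-lactamase reporter: fluorescence from LiveBLAzer B/G FRET substrate (2 h, room temperature) read after 16 h compound treatment at 37 C of VDR-bla cells, which were pre-incubated 4 h after seeding.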

[20] = qHTS assay for small molecule agonists of the antioxidant response element (ARE) signaling pathway (AID 743202; active = well fitted activation curve with a large enough effect in the signal ratio in the repeat runs, not every such curve was filed as active; the % refers to the signal ratio)
Summary of the method: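 Following a 16 h, 37 C exposure of reporter HepG2 cells (ARE-driven beta-lactamase, 2,000 cells/well) to compounds, FRET substrate was applied for 2 h at room temperature and fluorescence intensity recorded.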

Peroxisome proliferator-activated receptor delta (Homo sapiens), sequence (Q03181 whole entry, looked up): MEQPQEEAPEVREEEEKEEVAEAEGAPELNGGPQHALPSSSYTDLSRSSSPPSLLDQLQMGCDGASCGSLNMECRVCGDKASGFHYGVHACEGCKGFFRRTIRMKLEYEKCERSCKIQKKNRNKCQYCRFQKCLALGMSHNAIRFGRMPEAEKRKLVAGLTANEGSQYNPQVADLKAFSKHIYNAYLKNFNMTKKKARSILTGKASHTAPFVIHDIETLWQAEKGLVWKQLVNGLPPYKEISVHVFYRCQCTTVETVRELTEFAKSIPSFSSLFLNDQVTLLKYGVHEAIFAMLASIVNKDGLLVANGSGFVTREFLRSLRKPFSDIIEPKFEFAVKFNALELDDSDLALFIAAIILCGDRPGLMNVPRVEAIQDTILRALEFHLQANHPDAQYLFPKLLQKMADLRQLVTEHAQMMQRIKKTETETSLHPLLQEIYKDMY
Bile acid receptor (Homo sapiens), sequence (Q96RI1 whole entry, looked up): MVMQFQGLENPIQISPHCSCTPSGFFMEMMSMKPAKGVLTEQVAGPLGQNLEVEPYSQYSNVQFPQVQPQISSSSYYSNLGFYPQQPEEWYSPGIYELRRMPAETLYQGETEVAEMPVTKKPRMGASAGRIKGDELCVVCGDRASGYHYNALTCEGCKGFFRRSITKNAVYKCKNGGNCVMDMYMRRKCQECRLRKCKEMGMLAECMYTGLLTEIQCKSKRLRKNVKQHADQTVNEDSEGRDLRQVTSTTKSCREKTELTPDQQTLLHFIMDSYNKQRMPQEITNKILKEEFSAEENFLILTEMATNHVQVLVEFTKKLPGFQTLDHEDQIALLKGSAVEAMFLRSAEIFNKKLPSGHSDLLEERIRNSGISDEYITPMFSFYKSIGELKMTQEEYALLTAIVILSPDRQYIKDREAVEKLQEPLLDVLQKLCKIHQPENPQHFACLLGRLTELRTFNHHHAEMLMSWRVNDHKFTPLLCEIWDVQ
Aryl hydrocarbon receptor (Homo sapiens), sequence (P35869 whole entry, looked up): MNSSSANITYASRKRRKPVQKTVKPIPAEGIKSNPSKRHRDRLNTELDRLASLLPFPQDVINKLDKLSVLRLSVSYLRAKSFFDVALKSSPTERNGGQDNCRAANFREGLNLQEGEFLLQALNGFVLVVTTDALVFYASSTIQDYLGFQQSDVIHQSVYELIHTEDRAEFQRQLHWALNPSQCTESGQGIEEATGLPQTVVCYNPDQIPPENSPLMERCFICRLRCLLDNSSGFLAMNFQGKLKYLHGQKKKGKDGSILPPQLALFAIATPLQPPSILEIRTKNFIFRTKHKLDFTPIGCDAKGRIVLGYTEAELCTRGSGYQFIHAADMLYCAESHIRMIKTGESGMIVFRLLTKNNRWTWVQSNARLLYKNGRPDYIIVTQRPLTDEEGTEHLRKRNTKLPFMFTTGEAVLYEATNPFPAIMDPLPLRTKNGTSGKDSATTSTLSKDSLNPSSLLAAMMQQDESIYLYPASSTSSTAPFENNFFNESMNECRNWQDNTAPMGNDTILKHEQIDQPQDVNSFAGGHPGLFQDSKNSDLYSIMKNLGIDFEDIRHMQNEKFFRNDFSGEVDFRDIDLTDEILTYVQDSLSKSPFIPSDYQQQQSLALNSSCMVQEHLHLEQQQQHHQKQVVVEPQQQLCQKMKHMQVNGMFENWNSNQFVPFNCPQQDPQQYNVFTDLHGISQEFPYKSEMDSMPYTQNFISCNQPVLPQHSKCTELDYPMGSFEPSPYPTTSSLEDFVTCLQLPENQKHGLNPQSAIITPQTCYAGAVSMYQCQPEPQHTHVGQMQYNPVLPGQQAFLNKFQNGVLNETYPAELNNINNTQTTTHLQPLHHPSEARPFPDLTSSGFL
Peroxisome proliferator-activated receptor gamma (Homo sapiens), sequence (P37231 whole entry, looked up): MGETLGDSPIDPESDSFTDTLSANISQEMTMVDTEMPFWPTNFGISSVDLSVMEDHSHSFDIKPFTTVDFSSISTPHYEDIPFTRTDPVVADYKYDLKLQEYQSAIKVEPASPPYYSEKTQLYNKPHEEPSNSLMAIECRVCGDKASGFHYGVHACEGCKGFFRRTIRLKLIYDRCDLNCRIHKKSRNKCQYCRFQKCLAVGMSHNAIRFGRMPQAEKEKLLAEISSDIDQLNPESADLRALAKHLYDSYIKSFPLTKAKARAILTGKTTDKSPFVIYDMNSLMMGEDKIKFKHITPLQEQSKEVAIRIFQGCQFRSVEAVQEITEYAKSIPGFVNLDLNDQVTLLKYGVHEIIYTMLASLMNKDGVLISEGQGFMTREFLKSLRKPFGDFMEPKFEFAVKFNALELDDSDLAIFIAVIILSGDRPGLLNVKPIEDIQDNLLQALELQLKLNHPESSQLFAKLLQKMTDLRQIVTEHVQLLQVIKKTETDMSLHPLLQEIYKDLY
Vitamin D3 receptor (Homo sapiens), sequence (P11473 whole entry, looked up): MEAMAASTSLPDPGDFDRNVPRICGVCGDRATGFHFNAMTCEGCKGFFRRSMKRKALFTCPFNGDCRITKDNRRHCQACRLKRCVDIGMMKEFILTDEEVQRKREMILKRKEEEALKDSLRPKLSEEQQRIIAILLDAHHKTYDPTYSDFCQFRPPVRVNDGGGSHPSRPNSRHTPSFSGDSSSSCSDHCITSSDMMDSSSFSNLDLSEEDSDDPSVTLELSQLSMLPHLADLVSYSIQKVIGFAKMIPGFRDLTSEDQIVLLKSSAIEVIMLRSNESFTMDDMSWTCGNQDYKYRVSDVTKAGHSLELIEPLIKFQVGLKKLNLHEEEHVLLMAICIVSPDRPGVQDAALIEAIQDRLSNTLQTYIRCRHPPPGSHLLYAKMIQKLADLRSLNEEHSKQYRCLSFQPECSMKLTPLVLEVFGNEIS

Row | Compound | Potency [1] | Potency [2] | outcome [3] | Potency [4] | outcome [5] | Potency [6] | Potency [7] | Potency [8] | outcome [9] | Potency [10] | outcome [11] | outcome [12] | outcome [13] | Potency [14] | Potency [15] | Potency [16] | outcome [17] | outcome [18] | outcome [19] | Potency [20]
1 | C=CCc1cc(OC)c(O)c(C(=O)NCCO)c1 | inactive | inactive | inactive | inactive | inactive | inactive | inactive | inactive | inactive | inactive | inactive | inactive | inactive | – | – | – | – | – | – | –
2 | CCC(=O)Nc1ccc(O)cc1 | inactive | – | inactive | inactive | inactive | inactive | inactive | inactive | inactive | inactive | inactive | inactive | inactive | inactive | inactive | inactive | inactive | inactive | inactive | –
3 | Cc1nnc(SCC2=C(C(=O)O)N3C(=O)[C@@H](NC(=O)Cn4cnnn4)[C@H]3SC2)s1 | inactive | – | inactive | inactive | inactive | inactive | – | inactive | – | inactive | – | inactive | – | inactive | inactive | inactive | inactive | inactive | – | –
4 | CC(=O)Nc1ccc(C)c(Cl)c1 | inactive | – | inactive | inactive | inactive | inactive | – | – | inactive | – | inactive | – | inactive | inactive | inactive | – | inactive | inactive | inactive | inactive
5 | CN1[C@@H]2CC[C@H]1CC(OC(=O)c1c[nH]c3ccccc13)C2 (stereo partly specified) | inactive | inactive | – | inactive | inactive | inactive | – | inactive | inactive | – | inactive | – | – | inactive | inactive | – | – | inactive | – | inactive
6 | Nc1ccc(Oc2ccc(N)c(N)c2)cc1 | inactive | 1.54 µM (active) | – | inactive | inactive | – | – | inactive | – | inactive | inactive | – | inactive | inactive | – | inactive | – | inactive | inactive | –
7 | CCOC(=O)COc1ccc2c(c1)CC(NCC(O)c1cccc(Cl)c1)CC2 (stereo unspecified) | 21.9 µM (active) | inactive | – | 48.9 µM (active) | inactive | – | – | inactive | – | inactive | – | inactive | – | – | inactive | – | inactive | inactive | – | –
8 | CN(CCCN1c2ccccc2CCc2ccccc21)CC(=O)c1ccc(Cl)cc1 | inactive | 29.8 µM (active) | – | inactive | – | – | – | inactive | inactive | inactive | inactive | inactive | inactive | – | inactive | inactive | inactive | inactive | inactive | –
9 | CCCCc1ccc2nc(NC(=O)OC)[nH]c2c1 | inactive | – | inactive | inactive | inactive | – | – | inactive | – | inactive | inactive | inactive | – | inactive | inactive | inactive | – | – | – | –
10 | CCCCOc1cc(C(=O)NCCN(CC)CC)c2ccccc2n1 | inactive | – | inactive | inactive | inactive | inactive | – | – | – | inactive | – | inactive | – | inactive | inactive | – | – | – | – | –
